From PubChem BioAssay (NCATS)
Results filed as inconclusive are left out. The call rests on the fitted dose curve; in most records, active means well fitted activation curve with a large enough effect; inconclusive means small, poorly fitted or top-dose-only effect; inactive means no such curve, though single readings can be large or run the other way.

target: Rap guanine nucleotide exchange factor 4 (Homo sapiens) (UniProt Q8WZA2); test: Confirmatory qHTS for agonist of cAMP-regulated guanine nucleotide exchange factor 4 (EPAC2) (AID 1645884); conditions: EPAC2 GEF activity, Rap1B-BODIPY-GDP fluorescence; series mostly up to 154 µM; activation: at the top concentration;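 further: nucleotide exchange releases bodipy-GDP from Rap1 and this lowers its fluorescence; nearly all actives have a fitted effect of over 65% in size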
On the % scale 0 is the no-effect control and ±100 the full control effect.

Chain of Rap guanine nucleotide exchange factor 4 (Homo sapiens) (Q8WZA2 whole entry, looked up): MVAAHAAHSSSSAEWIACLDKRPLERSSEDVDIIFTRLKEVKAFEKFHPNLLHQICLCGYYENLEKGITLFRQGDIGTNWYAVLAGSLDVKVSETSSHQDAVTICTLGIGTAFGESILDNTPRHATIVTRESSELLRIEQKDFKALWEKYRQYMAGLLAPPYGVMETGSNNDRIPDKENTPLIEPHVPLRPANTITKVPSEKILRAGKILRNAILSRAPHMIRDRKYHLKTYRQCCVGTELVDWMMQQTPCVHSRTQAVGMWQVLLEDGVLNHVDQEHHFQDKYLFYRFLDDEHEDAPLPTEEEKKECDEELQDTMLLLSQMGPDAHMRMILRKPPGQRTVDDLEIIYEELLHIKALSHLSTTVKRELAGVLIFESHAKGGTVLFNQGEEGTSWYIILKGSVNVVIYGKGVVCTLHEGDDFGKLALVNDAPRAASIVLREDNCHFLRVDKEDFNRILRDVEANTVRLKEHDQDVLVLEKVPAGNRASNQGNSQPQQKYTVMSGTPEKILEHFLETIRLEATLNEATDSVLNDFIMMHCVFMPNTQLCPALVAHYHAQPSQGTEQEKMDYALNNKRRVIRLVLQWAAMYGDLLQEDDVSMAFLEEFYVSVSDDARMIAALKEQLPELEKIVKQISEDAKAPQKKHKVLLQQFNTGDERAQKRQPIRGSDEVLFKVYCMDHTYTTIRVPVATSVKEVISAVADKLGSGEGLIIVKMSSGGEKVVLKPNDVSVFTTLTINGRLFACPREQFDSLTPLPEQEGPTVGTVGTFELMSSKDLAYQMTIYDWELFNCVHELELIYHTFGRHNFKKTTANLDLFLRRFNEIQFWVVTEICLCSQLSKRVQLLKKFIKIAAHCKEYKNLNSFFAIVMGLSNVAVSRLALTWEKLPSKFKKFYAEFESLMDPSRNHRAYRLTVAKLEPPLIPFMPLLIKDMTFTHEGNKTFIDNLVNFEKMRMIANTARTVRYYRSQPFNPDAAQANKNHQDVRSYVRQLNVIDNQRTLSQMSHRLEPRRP

activation, inactive:
COc1cc(O)c(C(C)=O)c2c1C=CC(C)(C)O2 15.3%
COCCCn1c(=O)/c(=C\c2ccccc2OC(C)C)s/c1=C(/C#N)C(=O)Nc1ccc(C(=O)O)cc1 8.99% [at 17.1 µM, percent relative to cAMP agonist control]
COC(=O)c1ccc2nc(-c3ccc(F)cc3)c(Cc3ccc(C)cc3)n2c1 1.87% [at 17.1 µM, percent relative to cAMP agonist control]
Cc1ccc(NC(=O)CN2C(=O)S/C(=C\c3cccn3-c3cccc(C(=O)O)c3)C2=O)cc1C 3.81% [at 17.1 µM, percent relative to cAMP agonist control]
COc1ccc(N2Cc3cccc(C(=O)Nc4ccc(C(C)C)cc4)c3C2=O)cc1 -6.79% [at 83.8 µM, percent relative to cAMP agonist control]
CN(C)S(=O)(=O)c1ccc(N2CCCC2)c(C(=O)NCC2COc3ccccc3O2)c1 (stereo not drawn) 6.96%
CCC1=NN2C(=N)/C(=C/c3ccc(OS(=O)(=O)c4ccccc4)cc3)C(=O)N=C2S1 13.2%
CCCn1cc(SCC(=O)NCc2ccc3c(c2)OCO3)c2ccccc21 0% [at 17.1 µM, percent relative to cAMP agonist control]
CCOC(=O)C1CCN(c2c(C(=O)c3ccc(C)cc3)cnc3ccc(F)cc23)CC1 1.33% [at 83.8 µM, percent relative to cAMP agonist control]
O=C(CSc1nc2ccc(Cl)cc2[nH]1)N1CCN(C(=O)c2ccco2)CC1 -2.49%
O=C(CSc1nc(O)cc(=O)n1-c1ccccc1)Nc1nc2ccccc2s1 5.69%
CCn1c(=O)c2sccc2n2c(CCCC(=O)N3CCN(c4cc(Cl)ccc4C)CC3)nnc12 -26.5% [at 83.8 µM, percent relative to cAMP agonist control]
O=C(O)/C=C\C(=O)Nc1ccccc1C#Cc1ccc(Br)cc1 3.43%
COc1cccc(C(=O)Nc2ccc(NC(=O)c3ccco3)c(Cl)c2)c1 0% [at 17.1 µM, percent relative to cAMP agonist control]
O=C(NC1CCCCC1)C(c1ccc(-c2ccccc2)cc1)n1c(=O)c(-c2ccco2)nc2ccccc21 (stereo not drawn) 13%
CC(C)N(Cc1ccccc1)C(=O)c1nc(-c2ccc(Cl)cc2)n2c1CCCCC2 0% [at 83.8 µM, percent relative to cAMP agonist control]
COc1cccc(/C=C2\SC(=S)NC2=O)c1OS(=O)(=O)c1ccc(NC(C)=O)cc1 5.66% [at 17.1 µM, percent relative to cAMP agonist control]
CC[C@@H]1CC=C[C@H]2[C@H]1C(=O)N(Cc1ccccc1)[C@H]2c1ccc(OC)c(Cl)c1 0%
CN(C)c1ccc(-c2[nH][nH]c(=O)c2NC(=O)c2ccccn2)cc1 4.32%
Cc1cc(CSc2ccc(Cl)cc2)ccc1N 8.49%
O=C(/C=C/c1ccccc1Cl)c1ccc(O)cc1 13.2% [at 17.1 µM, percent relative to cAMP agonist control]
CCOC(=O)C1=C(C)NC(C)=C(C(=O)OCC)C1c1cccc([N+](=O)[O-])c1 8.4% [at 17.1 µM, percent relative to cAMP agonist control]
CCc1nc2c(OCc3ccc(C(F)(F)F)cc3)cccn2c1N(C)C(=O)c1ccc(C)cc1 -12.1%
CCCS(=O)(=O)c1c(S(=O)(=O)CCC)c2cnccn2c1C(=O)c1ccc(CC)cc1 12.5% [at 17.1 µM, percent relative to cAMP agonist control]
Cc1cccc(S(=O)(=O)Nc2ccc(S(=O)(=O)Nc3nccs3)cc2)c1 -6.54%
C[C@@]12C(=O)Nc3cc(F)ccc3C(=O)N1[C@H]1c3cc(Br)ccc3OC[C@@H]1[C@@H]2c1ccccc1 6%
CC1OC(CC(=O)O)CC2=C1C(=O)c1c(O)cccc1C2=O (stereo not drawn) 19.4%
CS/C(=C\C(=O)c1ccco1)Nc1ccccc1Cl 17.7%
O=C(CCCn1c(SCC(=O)c2ccc(O)c(O)c2)nc2ccccc2c1=O)NCC1CCCO1 (stereo not drawn) 0%
COc1ccccc1-c1oc2ccccc2c1C#CC(C)(C)O 2.76%
O=C(N/N=C/c1c(O)ccc2ccccc12)c1[nH]ncc1Br 26.6%
Cc1ccc(-c2nn(-c3ccccc3)cc2C=C2SC(=S)N(CCS(=O)(=O)O)C2=O)cc1 6.87% [at 17.1 µM, percent relative to cAMP agonist control]
COc1cc(NC(=O)c2cc3nc(-c4ccccc4)cc(-c4ccccc4)n3n2)cc(OC)c1OC 5.09%
